# Measurements reported in PubChem BioAssay.
# “And” between values parts separate entries of the source, which are not always exact repeats. Identical values can stand only once. For part of these data: Measured potencies and affinities stand elsewhere. The source made the active and inactive calls.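 The calls were made as follows, unless noted: active = compounds whose cell count with miR-34 switched on is under 0.7 times the count with it off; inactive = the rest.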
# Assays:
# [1] = blockers of polyQ-driven CASP3 activation – cell-based (AID 1583); details: polyglutamine-induced caspase-3 activation, cell assay; stronger effect = higher value;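 tested at 10 µM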
# [2] = yeast 75Q aggregation reduction – 75Q-TubU reporter (AID 1593); details: Yeast 75Q polyglutamine aggregation reporter
# [3] = restoration of touch response, mutant HTT neurons – whole organism, C. elegans mechanosensory neurons, N-terminal huntingtin (AID 1599); details: C. elegans polyQ-huntingtin mechanosensory neurons, stronger effect = higher value
# [4] = blockers of cytochrome c efflux from mitochondria – biochemical, purified mitochondria (AID 1603); details: stronger effect = lower value;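 also: mouse liver mitochondria challenged with calcium chloride; signal normalized to the plate average as 100%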
# [5] = polyglutamine aggregate formation blockers (AID 1604); details: polyglutamine-induced protein aggregation inhibition assay; stronger effect = higher value; tested at 2.5 µM
# [6] = glutamate transport activators, MN-1 cells, MN-1 cell line (AID 1612); details: MN-1 motor neuron cells, stronger effect = higher value;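 also: tested at 1 µM final; 0% = mean of DMSO vehicle wells on each plate; positive means more glutamate uptake than control and negative means less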
# [7] = GFP-Q80 aggregate reduction, neuronal-like cells, cell-based, NGF-treated PC12, GFPQ80 (AID 1614); details: PC12 NGF-treated GFP-polyQ80 inclusion reduction;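 also: lower means fewer inclusions and 0 means no inclusions at all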
# [8] = 75Q-TubH aggregate inhibition, S. cerevisiae, yeast (AID 1616); details: S. cerevisiae 75Q-TubH polyglutamine aggregation suppression; stronger effect = higher value
# [9] = compounds altering circadian rhythm period length – cell-based, LOPAC library, luminescence reporter (AID 2774; call rule not given here;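 also: values are relative to mean of DMSO wells on each plate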); details: circadian reporter cells, at 7 µM, actives lie on both sides
# [10] = molecular target: 6-phosphogluconate dehydrogenase, decarboxylating (Homo sapiens) (UniProt P52209); assay: inhibition of human phosphogluconate dehydrogenase – biochemical, recombinant enzyme, NADPH absorbance, primary screen (AID 1159550;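 active = at least 20% inhibition of 6-phosphogluconate dehydrogenase activity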); details: recombinant 6PGD, NADPH absorbance 341 nm; at 10 µM; stronger effect = higher value
# [11] = EMT-state selective cytotoxicity in co-culture – imaging, PC-3E GFP, TEM4-18 mCherry, primary screen (AID 1345086;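 active = compounds killing one labelled cell type while sparing the other, by normalised counts and ratio limits, not self-fluorescent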;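 as to all read-outs here: cells exposed to compound for 72 h before imaging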;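 as to red/green cell ratio (normalised): normalised mesenchymal count divided by normalised epithelial count so high means epithelial killing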); details: PC-3E GFP / TEM4-18 mCherry co-culture, imaging cell counts, at 1 µM; for red/green cell ratio (normalised): actives lie on both sides, counts scaled to control wells, 1 = unselective
# [12] = viability loss with induced miR-34 in A549 – imaging, A549 dox-inducible miR-34, nuclei and caspase counts, primary screen (AID 1347080); details: A549 miR-34 inducible, Hoechst nuclei count, 48 h
# [13] = blockers of cellular phospholipid synthesis – cell-based, LOPAC library, screen 4, primary screen (AID 1347384; call rule not given here); details: animal cells, phospholipid biosynthesis inhibition screen; at 10 µM
# [14] = molecular target: Mitogen-activated protein kinase 7 (Homo sapiens) (UniProt Q13164); assay: Gal4-ERK5 driven luciferase induction – cell-based, HTS, primary screen (AID 1508626;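 active = luciferase signal above three times the same-plate solvent-only control wells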;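 also: luciferase driven by Gal4-ERK5 fusion binding five Gal4 sites before minimal TATA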); details: HeLa Gal4-ERK5 transactivation, 18 h, at 5 µM, stronger effect = higher value
# [15] = galactose survival enhancers in mitochondrial complex I cybrids – cell-based, galactose medium, ATP luminescence, primary screen (AID 1645843;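 active = z-score of at least 1.8 in each of two replicates, scored against plate mean and spread of sample wells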;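 also: positive z means more ATP and so rescue of galactose-driven cybrid death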); details: complex I mutant cybrid cells, 72 h, stronger effect = higher value
# [16] = MELAS cybrid and Rieske KO viability enhancers – cell-based, MELAS cybrids, Rieske KO mouse fibroblasts, CellTiter-Glo, primary screen (AID 1508586;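 active = mean z-score across replicates of 1.96 or higher in either the MELAS or the Rieske mutant cell line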;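 also: z relative to plate mean and SD of compound and empty wells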); details: low glucose
# [17] = P. berghei load reduction in hepatocytes – cell-based, HepG2, luciferase luminescence, HepG2 viability, primary screen (AID 624349; in the data active = parasite load remaining mostly below about 12%, no sharp cut-off; inactive = mostly above about 10%;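 also: 100% = mean of DMSO negative control wells on the same plate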); details: P. berghei liver stage in HepG2, luciferase luminescence, concentration not given here; parasite load remaining: stronger effect = lower value; viability: measured here: HepG2 viability without parasites
# [18] = molecular target: NAD(+) hydrolase SARM1 (Homo sapiens) (UniProt Q6SZW1); assay: blocking NAD cleavage by SARM1 SAM-TIR – cell lysate, NAD-Glo luminescence (AID 1508614;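 active = compound whose remaining NAD level is above about 45 nM, limit read from the data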;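 also: higher remaining NAD means stronger inhibition of SARM1 NADase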); details: SAM-TIR HEK293T lysate NADase, at 1 µM, stronger effect = higher value
# [19] = compounds altering viability of human ES cells (AID 493140; call rule not given here;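 also: cells exposed to compounds for four days before counting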); details: human embryonic stem cell survival screen; stronger effect = higher value
# [20] = measured here: epithelial PC-3E GFP cell survival
# [21] = measured here: mesenchymal TEM4-18 mCherry cell survival
# [22] = stronger effect = lower value, cell number ratio, induced over uninduced
# [23] = measured here: relative caspase fold change +Dox/-Dox
# [24] = measured here: total cells with miR-34 induction, stronger effect = lower value
# [25] = measured here: total cells without miR-34 induction
# [26] = MELAS cybrid survival, CellTiter-Glo 48 h, stronger effect = higher value
# [27] = Rieske KO mouse fibroblast survival, CellTiter-Glo 72 h
# Chain of Mitogen-activated protein kinase 7 (Homo sapiens) (Q13164 whole entry, looked up, the tested form may be a part): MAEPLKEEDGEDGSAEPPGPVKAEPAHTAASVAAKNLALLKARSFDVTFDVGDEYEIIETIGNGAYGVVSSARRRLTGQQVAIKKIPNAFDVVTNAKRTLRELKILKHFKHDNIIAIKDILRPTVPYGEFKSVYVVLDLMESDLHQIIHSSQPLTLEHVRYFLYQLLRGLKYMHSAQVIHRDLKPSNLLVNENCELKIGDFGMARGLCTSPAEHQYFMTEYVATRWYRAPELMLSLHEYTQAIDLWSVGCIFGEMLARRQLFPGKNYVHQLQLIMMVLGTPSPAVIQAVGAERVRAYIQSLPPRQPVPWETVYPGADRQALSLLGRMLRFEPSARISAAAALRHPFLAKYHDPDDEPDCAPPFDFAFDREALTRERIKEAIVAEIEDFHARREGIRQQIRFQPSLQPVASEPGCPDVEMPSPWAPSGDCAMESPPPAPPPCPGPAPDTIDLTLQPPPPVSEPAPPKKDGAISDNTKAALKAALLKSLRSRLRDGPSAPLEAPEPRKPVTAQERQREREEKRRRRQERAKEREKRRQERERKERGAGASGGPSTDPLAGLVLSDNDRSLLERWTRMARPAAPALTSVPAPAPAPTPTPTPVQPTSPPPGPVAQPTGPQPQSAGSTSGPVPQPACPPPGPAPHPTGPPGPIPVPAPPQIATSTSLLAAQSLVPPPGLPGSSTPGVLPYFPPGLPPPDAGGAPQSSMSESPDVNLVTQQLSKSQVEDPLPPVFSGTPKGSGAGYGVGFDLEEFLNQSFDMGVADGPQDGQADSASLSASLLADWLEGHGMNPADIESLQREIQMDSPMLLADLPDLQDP
# Chain of NAD(+) hydrolase SARM1 (Homo sapiens) (Q6SZW1 whole entry, looked up): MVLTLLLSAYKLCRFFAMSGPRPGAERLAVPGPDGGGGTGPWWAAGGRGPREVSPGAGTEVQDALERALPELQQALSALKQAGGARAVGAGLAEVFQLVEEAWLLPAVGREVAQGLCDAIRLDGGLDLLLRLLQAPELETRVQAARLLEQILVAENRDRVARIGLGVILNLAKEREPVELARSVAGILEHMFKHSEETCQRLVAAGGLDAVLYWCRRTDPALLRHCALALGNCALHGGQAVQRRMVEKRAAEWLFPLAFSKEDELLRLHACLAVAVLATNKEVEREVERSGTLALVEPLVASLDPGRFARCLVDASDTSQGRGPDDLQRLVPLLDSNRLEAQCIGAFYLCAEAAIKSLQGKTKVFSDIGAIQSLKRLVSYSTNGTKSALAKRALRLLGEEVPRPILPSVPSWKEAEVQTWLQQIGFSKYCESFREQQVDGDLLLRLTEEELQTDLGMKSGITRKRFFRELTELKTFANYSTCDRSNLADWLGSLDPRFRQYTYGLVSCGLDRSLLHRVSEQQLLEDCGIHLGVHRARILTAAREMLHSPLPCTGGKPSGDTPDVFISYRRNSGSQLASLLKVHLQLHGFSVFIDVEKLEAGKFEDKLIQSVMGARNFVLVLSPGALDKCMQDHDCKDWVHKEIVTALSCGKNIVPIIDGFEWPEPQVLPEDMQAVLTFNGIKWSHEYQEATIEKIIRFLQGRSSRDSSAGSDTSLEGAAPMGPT
# Chain of 6-phosphogluconate dehydrogenase, decarboxylating (Homo sapiens) (P52209 whole entry, looked up): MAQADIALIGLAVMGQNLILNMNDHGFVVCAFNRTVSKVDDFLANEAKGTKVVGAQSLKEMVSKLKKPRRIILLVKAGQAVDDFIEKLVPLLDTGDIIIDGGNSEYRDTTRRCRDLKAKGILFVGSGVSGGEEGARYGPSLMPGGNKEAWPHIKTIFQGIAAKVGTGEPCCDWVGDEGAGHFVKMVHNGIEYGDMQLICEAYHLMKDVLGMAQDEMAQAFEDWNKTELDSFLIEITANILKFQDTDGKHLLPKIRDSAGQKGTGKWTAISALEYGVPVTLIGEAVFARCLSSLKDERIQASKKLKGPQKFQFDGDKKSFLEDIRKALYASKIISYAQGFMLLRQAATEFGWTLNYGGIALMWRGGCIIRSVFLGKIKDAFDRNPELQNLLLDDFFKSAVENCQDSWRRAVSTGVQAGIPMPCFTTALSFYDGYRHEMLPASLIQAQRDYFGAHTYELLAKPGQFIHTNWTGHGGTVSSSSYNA
structure (smiles),measurement,setting,value
NCCCCN,inhibition,[1],-6.18%
same,score,[2],1.21
same,rescue above control,[3],9.16
same,cytochrome c release ratio,[4],0.9
same,inhibition of aggregation,[5],70.6%
same,glutamate uptake change,[6],0.99%
same,inclusion score,[7],2
same,aggregation suppression score,[8],1.37
same,period change,[9],0.01 h (inactive)
same,inhibition,[10],-11.8% (inactive)
same,red/green cell ratio (normalised),[11],1.04 (inactive)
same,normalised cell number,[11]; [20],0.98
same,normalised cell number,[11]; [21],1.02
same,fold change,[12]; [22],1.02 (inactive)
same,fold change,[12]; [23],1.7
same,cell count,[12]; [24],9820
same,cell count,[12]; [25],9630
same,outcome,[13],inactive
same,luciferase signal,[14],44 AU (inactive)
same,z-score,[15],0.975 (inactive)
O=c1c2ccccc2oc2ccccc12,inhibition,[10],0.222% (inactive)
same,red/green cell ratio (normalised),[11],1.1 (inactive)
same,normalised cell number,[11]; [20],0.96
same,normalised cell number,[11]; [21],1.06
same,fold change,[12]; [22],0.991 (inactive)
same,fold change,[12]; [23],0.506
same,cell count,[12]; [24],7550
same,cell count,[12]; [25],7620
same,z-score,[16]; [26],-0.409 (inactive)
same,z-score,[16]; [27],-0.0965
same,luciferase signal,[14],64 AU (inactive)
NC(=O)c1ccc[n+]([C@@H]2O[C@H](COP(=O)([O-])OP(=O)(O)OC[C@H]3O[C@@H](n4cnc5c(N)ncnc54)[C@H](O)[C@@H]3O)[C@@H](O)[C@H]2O)c1,inhibition,[1],7.61%
same,score,[2],1.51
same,rescue above control,[3],2.62
same,cytochrome c release ratio,[4],0.91
same,inhibition of aggregation,[5],63.6%
same,glutamate uptake change,[6],28.3%
same,inclusion score,[7],2
same,aggregation suppression score,[8],1.51
same,parasite load remaining,[17],87.2% (inactive) and 76.6% (inactive)
same,viability,[17],103% and 92.6%
same,inhibition,[10],10.6% (inactive)
same,red/green cell ratio (normalised),[11],0.97 (inactive)
same,normalised cell number,[11]; [20],1.17
same,normalised cell number,[11]; [21],1.14
same,fold change,[12]; [22],0.824 (inactive) and 0.891 (inactive)
same,fold change,[12]; [23],1.3 and 1.13
same,cell count,[12]; [24],8060 and 11500
same,cell count,[12]; [25],9780 and 12900
same,z-score,[16]; [26],-1.2 (inactive)
same,z-score,[16]; [27],0.344
same,remaining NAD,[18],183 nM (active)
same,luciferase signal,[14],72 AU (inactive)
C[N+](C)(C)CC(O)CC(=O)O (stereo not drawn),inhibition,[1],0.15%
same,score,[2],1.34
same,rescue above control,[3],-5.96
same,cytochrome c release ratio,[4],0.99
same,inhibition of aggregation,[5],88.8%
same,glutamate uptake change,[6],-5.62%
same,inclusion score,[7],2
same,aggregation suppression score,[8],1.39
same,parasite load remaining,[17],33.4% (inactive)
same,viability,[17],63.9%
same,inhibition,[10],-11.2% (inactive)
same,red/green cell ratio (normalised),[11],0.84 (inactive)
same,normalised cell number,[11]; [20],0.96
same,normalised cell number,[11]; [21],0.81
same,fold change,[12]; [22],0.835 (inactive)
same,fold change,[12]; [23],0.677
same,cell count,[12]; [24],6370
same,cell count,[12]; [25],7640
same,z-score,[16]; [26],-0.35 (inactive)
same,z-score,[16]; [27],-0.217
same,luciferase signal,[14],24 AU (inactive)
CC(=O)N1CCN(c2ccc(OCC3CO[C@](Cn4ccnc4)(c4ccc(Cl)cc4Cl)O3)cc2)CC1 (stereo partly drawn),inhibition,[1],-4.16%
same,score,[2],0.15
same,rescue above control,[3],0.92
same,cytochrome c release ratio,[4],1.8
same,inhibition of aggregation,[5],88.5%
same,glutamate uptake change,[6],-8.61%
same,aggregation suppression score,[8],0.126
same,parasite load remaining,[17],15.3% (inactive) and 4.75% (inactive)
same,viability,[17],65.5% and 60%
same,inhibition,[10],-8.94% (inactive)
same,red/green cell ratio (normalised),[11],0.9 (inactive)
same,normalised cell number,[11]; [20],0.95
same,normalised cell number,[11]; [21],0.85
same,fold change,[12]; [22],1 (inactive) and 1.02 (inactive) and 0.954 (inactive)
same,fold change,[12]; [23],2.72 and 0.263 and 1.79
same,cell count,[12]; [24],7410 and 7100 and 8230
same,cell count,[12]; [25],7380 and 6960 and 8630
same,z-score,[16]; [26],-0.501 (inactive)
same,z-score,[16]; [27],-0.0671
same,z-score,[15],-0.8 (inactive)
N[C@@H](Cc1cc(I)c(Oc2ccc(O)c(I)c2)c(I)c1)C(=O)O,survival,[19],4.58 (inactive)
same,parasite load remaining,[17],78.5% (inactive) and 158% (inactive) and 41% (inactive)
same,viability,[17],96% and 73% and 101%
same,inhibition,[10],0.697% (inactive)
same,red/green cell ratio (normalised),[11],1.24 (inactive)
same,normalised cell number,[11]; [20],0.91
same,normalised cell number,[11]; [21],1.14
same,fold change,[12]; [22],0.925 (inactive) and 0.987 (inactive)
same,fold change,[12]; [23],0.994 and 1.44
same,cell count,[12]; [24],10000 and 11900
same,cell count,[12]; [25],10800 and 12100
same,z-score,[16]; [26],-0.576 (inactive)
same,z-score,[16]; [27],-1.73
same,remaining NAD,[18],10 nM (inactive)
same,luciferase signal,[14],80 AU (inactive)
CC(C(=O)O)c1ccc(N2Cc3ccccc3C2=O)cc1 (stereo not drawn),inhibition,[1],-2.1%
same,score,[2],0.89
same,rescue above control,[3],-4.46
same,cytochrome c release ratio,[4],1.17
same,inhibition of aggregation,[5],83.7%
same,glutamate uptake change,[6],-13.2%
same,inclusion score,[7],2.5
same,aggregation suppression score,[8],1.02
same,survival,[19],4.83 (inactive)
same,parasite load remaining,[17],132% (inactive) and 273% (inactive) and 101% (inactive)
same,viability,[17],95.7% and 78.1% and 95.5%
same,inhibition,[10],-13% (inactive)
same,red/green cell ratio (normalised),[11],1.39 (inactive)
same,normalised cell number,[11]; [20],0.94
same,normalised cell number,[11]; [21],1.31
same,fold change,[12]; [22],0.881 (inactive) and 0.915 (inactive)
same,fold change,[12]; [23],1.39 and 0.964
same,cell count,[12]; [24],9440 and 11300
same,cell count,[12]; [25],10700 and 12400
same,z-score,[16]; [26],0.44 (inactive)
same,z-score,[16]; [27],-0.221
same,remaining NAD,[18],10 nM (inactive)
same,luciferase signal,[14],68 AU (inactive)
CN(C)CCOC(c1ccccc1)c1ccccc1 (tested in a mixture with another compound),inhibition,[1],13%
same,score,[2],1.21
same,rescue above control,[3],26.8
same,cytochrome c release ratio,[4],1.23
same,inhibition of aggregation,[5],69.8%
same,glutamate uptake change,[6],-19.1%
same,inclusion score,[7],2
same,aggregation suppression score,[8],0.942
same,survival,[19],24.5 (inactive)
same,inhibition,[10],11% (inactive)
same,red/green cell ratio (normalised),[11],1.07 (inactive)
same,normalised cell number,[11]; [20],1.32
same,normalised cell number,[11]; [21],1.41
same,fold change,[12]; [22],0.893 (inactive) and 0.836 (inactive)
same,fold change,[12]; [23],1.17 and 1.81
same,cell count,[12]; [24],8830 and 11000
same,cell count,[12]; [25],9890 and 13100
same,z-score,[16]; [26],0.49 (inactive)
same,z-score,[16]; [27],0.296
same,remaining NAD,[18],10 nM (inactive)
same,luciferase signal,[14],28 AU (inactive)
CC(=O)Oc1ccccc1C(=O)Oc1ccccc1C(=O)O,survival,[19],16.8 (inactive)
same,parasite load remaining,[17],36.8% (inactive) and 92.5% (inactive)
same,viability,[17],53.8% and 90.5%
same,inhibition,[10],14.2% (inactive)
same,red/green cell ratio (normalised),[11],1.07 (inactive)
same,normalised cell number,[11]; [20],0.97
same,normalised cell number,[11]; [21],1.04
same,fold change,[12]; [22],0.938 (inactive)
same,fold change,[12]; [23],0.828
same,cell count,[12]; [24],8700
same,cell count,[12]; [25],9270
same,z-score,[16]; [26],-0.224 (inactive)
same,z-score,[16]; [27],0.071
same,luciferase signal,[14],48 AU (inactive)
O=C(O)c1cc2cc(F)ccc2[nH]1,period change,[9],0.04 h (inactive)
same,inhibition,[10],0.201% (inactive)
same,red/green cell ratio (normalised),[11],0.92 (inactive)
same,normalised cell number,[11]; [20],0.97
same,normalised cell number,[11]; [21],0.89
same,fold change,[12]; [22],0.936 (inactive)
same,fold change,[12]; [23],1.52
same,cell count,[12]; [24],9030
same,cell count,[12]; [25],9650
same,outcome,[13],inactive
same,luciferase signal,[14],24 AU (inactive)
same,z-score,[15],1.04 (inactive)
Cn1c(=O)[nH]c2ncn(C)c2c1=O,inhibition,[1],15.7%
same,score,[2],1.32
same,rescue above control,[3],-11.3
same,cytochrome c release ratio,[4],1.26
same,inhibition of aggregation,[5],52.4%
same,glutamate uptake change,[6],1.28%
same,inclusion score,[7],2
same,aggregation suppression score,[8],1.3
same,period change,[9],-0.1 h (inactive)
same,inhibition,[10],-14.1% (inactive)
same,red/green cell ratio (normalised),[11],0.89 (inactive)
same,normalised cell number,[11]; [20],1.01
same,normalised cell number,[11]; [21],0.9
same,fold change,[12]; [22],0.988 (inactive)
same,fold change,[12]; [23],1.17
same,cell count,[12]; [24],9800
same,cell count,[12]; [25],9920
same,outcome,[13],inactive
same,z-score,[15],0.31 (inactive)
